Test [1] is described as follows: antimalarial activity against Dd2 strain (AID 2302;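 active = growth inhibition above 50% at the single 2 µM test dose, taken to imply half-maximal potency below 2 µM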;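 also: 0% = DMSO untreated growth and 100% = chloroquine plus artemisinin killed control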). As to conditions: P. falciparum Dd2 in RBCs, LDH growth readout, 72 h; at 2 µM; hits give high values.
Test [2] is described as follows: HepG2 cytotoxicity, primary screen, cytotoxicity control for P. falciparum antimalarial project, cell-based, ATP luminescence (AID 2303;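 active = inhibition above 50%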;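 also: 0% = DMSO wells and 100% = digitonin-killed cells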). To be noted: HepG2 viability, 24-48 h, at 10 µM, hits give high values.
Test [3] concerns the target L-lactate dehydrogenase (Plasmodium falciparum (isolate CDC / Honduras)) (UniProt Q27743). The test can be described thus: PfLDH activity inhibition – cell lysate, 3D7 strain, counter-screen for P. falciparum growth inhibition project (AID 2304).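 Also: 0% = vehicle and 100% = reference inhibitor.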 As to conditions: P. falciparum 3D7 crude extract, LDH APAD/NBT absorbance; at 2 µM; hits give high values. For orientation: The purpose of a counterscreen is to sort out artefacts and off-target activity.

A short description of test [4]: inhibition of 3D7 malaria parasite growth – strain 3D7 (AID 2306).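 Also: 0% = DMSO wells and 100% = chloroquine plus artemisinin control wells.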 As to conditions: P. falciparum 3D7 erythrocytic growth, LDH absorbance, 72 h; at 2 µM; hits give high values.
Test [5] concerns the target Calcium-dependent protein kinase 1 (Plasmodium falciparum (isolate 3D7)) (UniProt P62344). Kind of test: PfCDPK1 kinase inhibitors, biochemical, TCAMS library (AID 1159585; cut-off not given, nearly all actives have IC50 up to about 0.98 µM;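 also: inhibitors leave more ATP so luminescence rises with inhibition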). As to conditions: recombinant PfCDPK1, Kinase-Glo ATP depletion luminescence.
In test [6] the target is Plasmodium falciparum protein kinase 6 (PK6, PF3D7_1337100) (UniProt Q8IDW1). Kind of test: PfPK6 kinase inhibitors, biochemical, TCAMS library (AID 1159586). As to conditions: recombinant PfPK6, Kinase-Glo ATP depletion luminescence. A general note: Kinase-Glo measures the ATP left after a reaction by luminescence.
Plasmodium falciparum protein kinase 6 (PK6, PF3D7_1337100), sequence (Q8IDW1 1-305): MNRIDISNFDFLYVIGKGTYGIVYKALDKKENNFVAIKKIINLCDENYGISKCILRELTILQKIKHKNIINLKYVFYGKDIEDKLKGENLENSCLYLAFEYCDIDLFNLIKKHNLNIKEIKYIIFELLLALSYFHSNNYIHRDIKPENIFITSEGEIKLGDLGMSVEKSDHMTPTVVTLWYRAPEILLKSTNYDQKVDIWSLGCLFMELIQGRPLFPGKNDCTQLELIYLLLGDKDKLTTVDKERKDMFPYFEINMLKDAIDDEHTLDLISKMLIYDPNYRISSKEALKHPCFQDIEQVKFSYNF
The target of test [7] is Protein kinase 7 (PK7), Plasmodium falciparum 3D7 (PF3D7_0213400) (UniProt Q7YTF7). The test can be described thus: inhibition of Plasmodium PK7 catalytic activity – biochemical, TCAMS antimalarial set, Kinase-Glo luminescence (AID 1159587). As to conditions: recombinant PfPK7, Kinase-Glo ATP depletion luminescence.
Protein kinase 7 (PK7), Plasmodium falciparum 3D7 (PF3D7_0213400), sequence (Q7YTF7 1-343): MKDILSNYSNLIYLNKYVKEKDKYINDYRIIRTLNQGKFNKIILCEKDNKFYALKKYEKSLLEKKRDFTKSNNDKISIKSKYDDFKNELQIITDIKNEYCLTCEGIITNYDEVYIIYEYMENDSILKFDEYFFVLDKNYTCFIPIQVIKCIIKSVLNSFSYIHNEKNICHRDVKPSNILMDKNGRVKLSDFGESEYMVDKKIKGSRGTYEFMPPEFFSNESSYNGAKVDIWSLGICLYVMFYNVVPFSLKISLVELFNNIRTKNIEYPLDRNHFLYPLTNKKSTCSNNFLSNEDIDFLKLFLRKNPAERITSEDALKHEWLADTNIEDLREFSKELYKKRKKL
Test [8] has as its target Calcium-dependent protein kinase 4 (Plasmodium falciparum (isolate 3D7)) (UniProt Q8IBS5). Kind of test: PfCDPK4 kinase inhibitors, biochemical, TCAMS library (AID 1159588; cut-off not given, nearly all actives have IC50 up to about 0.91 µM). As to conditions: recombinant PfCDPK4, Kinase-Glo ATP depletion luminescence.

Structures are written as SMILES. Unmarked numbers belong to inactive results. For some assays here: Results with a measured potency or affinity are listed apart. The source made the active and inactive calls. Unless noted, no rule for the calls is given here.

Broadly, the inhibition is the relative decrease from the control value, in per cent.

L-lactate dehydrogenase (Plasmodium falciparum (isolate CDC / Honduras)), sequence (Q27743 whole entry, looked up): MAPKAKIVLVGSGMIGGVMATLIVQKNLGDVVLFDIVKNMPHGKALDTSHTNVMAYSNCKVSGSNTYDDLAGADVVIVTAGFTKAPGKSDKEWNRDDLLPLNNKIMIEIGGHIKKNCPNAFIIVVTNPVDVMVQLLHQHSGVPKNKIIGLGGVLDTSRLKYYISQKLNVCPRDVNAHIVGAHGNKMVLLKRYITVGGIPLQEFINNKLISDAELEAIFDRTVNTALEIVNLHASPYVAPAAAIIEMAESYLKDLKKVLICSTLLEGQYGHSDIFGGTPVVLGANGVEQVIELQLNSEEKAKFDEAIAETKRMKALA
Calcium-dependent protein kinase 4 (Plasmodium falciparum (isolate 3D7)), sequence (Q8IBS5 whole entry, looked up): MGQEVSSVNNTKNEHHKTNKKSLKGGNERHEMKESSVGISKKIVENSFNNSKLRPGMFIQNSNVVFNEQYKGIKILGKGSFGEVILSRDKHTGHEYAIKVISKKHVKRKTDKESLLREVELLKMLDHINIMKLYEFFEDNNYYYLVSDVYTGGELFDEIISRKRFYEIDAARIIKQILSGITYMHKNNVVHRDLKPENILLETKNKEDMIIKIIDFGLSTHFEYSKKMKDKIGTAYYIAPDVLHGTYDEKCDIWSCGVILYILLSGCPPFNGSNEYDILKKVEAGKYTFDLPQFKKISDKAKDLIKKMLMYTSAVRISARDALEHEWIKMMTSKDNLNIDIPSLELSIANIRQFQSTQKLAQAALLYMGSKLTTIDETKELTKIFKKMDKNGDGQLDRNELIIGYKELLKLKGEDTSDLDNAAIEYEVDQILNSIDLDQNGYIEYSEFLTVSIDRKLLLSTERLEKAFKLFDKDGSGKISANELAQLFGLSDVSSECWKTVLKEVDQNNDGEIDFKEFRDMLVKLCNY
Calcium-dependent protein kinase 1 (Plasmodium falciparum (isolate 3D7)), sequence (P62344 whole entry, looked up): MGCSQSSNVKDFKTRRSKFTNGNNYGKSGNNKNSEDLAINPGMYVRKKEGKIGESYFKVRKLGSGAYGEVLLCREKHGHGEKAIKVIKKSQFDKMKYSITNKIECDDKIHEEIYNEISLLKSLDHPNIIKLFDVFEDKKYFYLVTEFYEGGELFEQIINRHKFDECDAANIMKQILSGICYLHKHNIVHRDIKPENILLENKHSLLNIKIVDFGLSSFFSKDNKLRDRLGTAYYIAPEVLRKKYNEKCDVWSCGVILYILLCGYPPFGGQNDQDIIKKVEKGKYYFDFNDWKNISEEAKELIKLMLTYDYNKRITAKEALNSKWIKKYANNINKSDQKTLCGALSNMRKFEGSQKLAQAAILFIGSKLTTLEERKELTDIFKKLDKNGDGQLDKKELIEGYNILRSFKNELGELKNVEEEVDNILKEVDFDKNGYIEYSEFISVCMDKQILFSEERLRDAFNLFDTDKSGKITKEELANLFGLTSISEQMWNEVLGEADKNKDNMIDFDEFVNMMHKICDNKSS

Consider `CN1CCN(S(=O)(=O)c2ccc3nccc(Nc4ccc(Oc5ccccc5)cc4)c3c2)CC1`, for which the results for the growth inhibition in test [1] and in test [4] were 91% (active) and 98% (active), respectively. Further, the inhibition in test [2] was -9%; in test [3] it was -3%. The outcome in test [5], in test [6], in test [7] and in test [8] was inactive.

Regarding `CC(C)c1cccc(C(NC(=O)[C@H]2Cc3ccccc3CN2C(=O)c2cccc(N3CCOCC3)c2)C2CCCC2)c1` (some centres not stated), the growth inhibition in test [1] is 96% (active); in test [4], 94% (active). The inhibition in test [2] is 3%; in test [3] it was 1%. Besides, the outcome in test [5], in test [6], in test [7] and in test [8] was inactive.

As for `CC1(C)N=C(NC(=O)c2ccc([N+](=O)[O-])cc2)N=C(N)N1OCc1ccc2ccccc2c1`, the growth inhibition in test [1] was 78% (active); in test [4], 95% (active). In addition, the figures for the inhibition in test [2] and in test [3] were 64% (active) and -8%, respectively. Further, the outcome in test [5], in test [6], in test [7] and in test [8] was inactive.

Turning to `CN1CCN(c2nsc3ccc(-c4ccc(OCCN5CCCC5)cc4)cc23)CC1`, the growth inhibition in test [1] was 99% (active); in test [4], 102% (active). Also, the inhibition in test [2] is 57% (active); in test [3] it was 6%. Also, the result in test [5], in test [6], in test [7] and in test [8] was inactive.

For `CC(=O)c1ccc(-n2ccnc2)cc1`, the growth inhibition is -1% in test [1] and 92% (active) in test [4]. Also, the inhibition in test [2] was -4%; in test [3], -3%. Moreover, the outcome in test [5], in test [6], in test [7] and in test [8] was inactive.

As to `CS(=O)(=O)c1ccc(CCNCc2ccc(-c3ccc(CNC4CCN(Cc5ccccc5)CC4)cc3)nc2)cc1`, the growth inhibition was 100% (active) in test [1] and 101% (active) in test [4]. For the same compound, the inhibition in test [2] is 32%; in test [3] it was 3%. Also, the outcome in test [5], in test [6], in test [7] and in test [8] was inactive.

On to `c1ccc(-c2[nH]ncc2Nc2ccnc3ccccc23)nc1`, for which the growth inhibition in test [1] is 98% (active); in test [4], 100% (active). For the same compound, the inhibition in test [2] was 36%; in test [3], 1%. Also, the result in test [5], in test [6], in test [7] and in test [8] was inactive.

For the compound `CCOC(=O)c1ccc(NC(=O)Nc2ccc(-c3ccc(-c4nc5ccccc5[nH]4)cc3)cc2)cc1`, the growth inhibition in test [1] was 100% (active); in test [4], 101% (active). Besides, the results for the inhibition in test [2] and in test [3] were 49% and 0%, respectively. The outcome in test [5], in test [6], in test [7] and in test [8] was inactive.

In the case of `Cc1cc(N2CCCC2)nc(Nc2ccc(NC(=O)c3ccccc3F)cc2)n1`, the growth inhibition was 44% in test [1] and 98% (active) in test [4]. Besides, the inhibition in test [2] is 36%; in test [3], -3%. Moreover, the result in test [5], in test [6], in test [7] and in test [8] was inactive.

Consider `CCCn1c(Sc2ccc(C#N)c([N+](=O)[O-])c2)nnc1-c1ccc(Cl)cc1`, for which the growth inhibition in test [1] is 95% (active); in test [4], 96% (active). In addition, the inhibition is 12% in test [2] and -3% in test [3]. Further, the result in test [5], in test [6], in test [7] and in test [8] was inactive.

For `O=C(CC(=O)C(F)(F)F)c1ccc2c(c1)OCO2`, the growth inhibition is 0% in test [1] and 96% (active) in test [4]. Moreover, the inhibition in test [2] is 44%; in test [3], 0%. The outcome in test [5], in test [6], in test [7] and in test [8] was inactive.

Take `O=C(Nc1ccc(Cl)cc1)Nc1nc2ccc([N+](=O)[O-])cc2[nH]1`: the growth inhibition in test [1] was 6%; in test [4] it was 101% (active). The inhibition in test [2] is -2%; in test [3], 3%. In addition, the result in test [5], in test [6], in test [7] and in test [8] was inactive.

As for `CC(C)CCN1CCC(Oc2ccc(NC(=O)c3ccsc3)cc2Cl)CC1`, the values for the growth inhibition in test [1] and in test [4] were 81% (active) and 89% (active), respectively. Further, the values for the inhibition in test [2] and in test [3] were 19% and 0%, respectively. The result in test [5], in test [6], in test [7] and in test [8] was inactive.

As for `CC1CCCN(S(=O)(=O)c2cc(Br)cc3c2N(C(=O)C2CC2)CC3)C1` (configuration not stated), the growth inhibition in test [1] was 70% (active); in test [4] it was 83% (active). Moreover, the results for the inhibition in test [2] and in test [3] were -14% and -3%, respectively. In addition, the result in test [5], in test [6], in test [7] and in test [8] was inactive.

`O=C(Nc1cccc(CN2CCCN(Cc3ccc(O)cc3)CC2)c1)c1ccc(Br)cc1`: the values for the growth inhibition in test [1] and in test [4] were 54% (active) and 94% (active), respectively. Moreover, the inhibition is 19% in test [2] and -2% in test [3]. Also, the result in test [5], in test [6], in test [7] and in test [8] was inactive.

As to `Clc1cc(Cl)c2cc(CNCCCNc3ccc4ccccc4n3)[nH]c2c1`, the growth inhibition in test [1] is 54% (active); in test [4] it was 99% (active). Besides, the inhibition was 98% (active) in test [2] and 3% in test [3]. For the same compound, the outcome in test [5], in test [6], in test [7] and in test [8] was inactive.

`CCOc1ccc(NC(=O)c2ccc(CN3CCCN(Cc4cccc(O)c4)CC3)cc2)cc1`: the growth inhibition in test [1] was 9%; in test [4], 85% (active). In addition, the inhibition in test [2] was 44%; in test [3], 0%. For the same compound, the result in test [5], in test [6], in test [7] and in test [8] was inactive.

With `Cc1nc(-c2ccc(-c3ccc(C(=O)Nc4ccc(I)c(OCC5CCCN5C)c4)cc3)c(C)c2)no1` (configuration not stated), the results for the growth inhibition in test [1] and in test [4] were 39% and 97% (active), respectively. Also, the inhibition was 100% (active) in test [2] and -2% in test [3]. Further, the result in test [5], in test [6], in test [7] and in test [8] was inactive.

`COc1cc(C)ccc1S(=O)(=O)N1CCCCC(c2ccc(C(F)(F)F)cc2)=N1`: the growth inhibition is 89% (active) in test [1] and 92% (active) in test [4]. Also, the values for the inhibition in test [2] and in test [3] were 16% and -1%, respectively. Moreover, the result in test [5], in test [6], in test [7] and in test [8] was inactive.

These data come from PubChem BioAssay.
